Screening results from PubChem.
Only some compounds are listed: those with a hit (about 0.89% of all), similar ones and a draw of the others.
CtBP-E1A inh: blocks the CtBP interaction with E1A; AlphaScreen GST-E1A/His-CtBP binding, 1536-well; stronger effect = lower value; activity change, % (concentration not given with the values); hit rate 0.49% among 340,000; in the data active = activity change below about -65%; inconclusive = mostly about -30% to -63%; note: % is set by controls: 0 for no effect and ±100 for the full control effect
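AlphaScreen with 125 nM GST-E1A and 125 nM His-CtBP (5X stocks) in Tris pH 8.0, 300 mM NaCl, BSA, Tween 20, TCEP. Compounds preincubated 2 h at 37 deg C, then glutathione donor/nickel acceptor beads added for 1 h at 37 deg C in dark.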
MBNL1-CUG inh: MBNL1-poly(CUG) RNA binding inhibition | Q9NR56 | Potency, µM (doses to about 57.5 µM), without a hit: at the top dose activity change, negative = inhibition, usual class: inhibitors | TR-FRET MBNL1-His/biotin-(CUG)12 binding, 665/545 ratio | hit rate 0.036% among 280,000; active = well fitted inhibition curve with a large enough effect in the signal ratio, with a control signal flat, not every such curve was filed as active; inconclusive = small, poorly fitted or top-dose-only effect, or effect the other way, or a change in a side signal; inactive = no such curve, though single readings can be large or run the other way; the % refers to the signal ratio; note: potency is the fitted concentration of half-maximal effect; % is set by controls: 0 for no effect and ±100 for the full control effect
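TR-FRET between His-tagged MBNL1 and biotin-(CUG)12 RNA, detected with Tb anti-His antibody (0.055 ng/ul) and streptavidin-XL665 (5 nM), 60 min at room temperature. Compounds titrated 92 nM to 58 uM; 665/545 nm ratio normalized to buffer and complex controls.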
CBFb-RUNX1 inh: inhibitors of human CBF-beta and RUNX1 interaction; Q01196+Q13951; AlphaScreen CBFb-His/RUNX1-biotin binding, biochemical; Potency, µM (titrated, usually from 59.8 µM), for inactives: top-dose activity, negative = inhibition, hits mostly inhibitors; 230,000 tested, under 10 active; AID 1477; note: % of control where 0% means no effect
Target sequence (Q01196 whole entry, looked up): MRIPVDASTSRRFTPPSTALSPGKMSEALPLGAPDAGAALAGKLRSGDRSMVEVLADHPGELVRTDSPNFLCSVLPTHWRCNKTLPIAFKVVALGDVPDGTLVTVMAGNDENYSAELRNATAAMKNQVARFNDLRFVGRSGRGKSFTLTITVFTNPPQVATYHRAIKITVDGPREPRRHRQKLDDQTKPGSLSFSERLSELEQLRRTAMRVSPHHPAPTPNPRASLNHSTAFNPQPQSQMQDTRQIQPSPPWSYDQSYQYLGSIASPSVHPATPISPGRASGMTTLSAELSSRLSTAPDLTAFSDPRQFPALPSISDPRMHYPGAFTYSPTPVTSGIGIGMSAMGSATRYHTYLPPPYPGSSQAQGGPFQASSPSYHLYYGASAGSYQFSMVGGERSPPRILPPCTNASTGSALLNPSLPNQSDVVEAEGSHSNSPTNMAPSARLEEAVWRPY
Target sequence (Q13951 whole entry, looked up): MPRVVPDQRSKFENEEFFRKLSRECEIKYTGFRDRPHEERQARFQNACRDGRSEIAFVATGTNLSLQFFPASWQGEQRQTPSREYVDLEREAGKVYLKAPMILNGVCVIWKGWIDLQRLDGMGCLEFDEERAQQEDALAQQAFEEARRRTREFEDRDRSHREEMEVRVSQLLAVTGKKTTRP
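AlphaScreen proximity signal reports loss of binding between His-tagged CBF-beta and biotin-labelled RUNX1, each at 30 nM. Proteins are pre-associated for 20 minutes, compounds added for 15 minutes, then beads for 90 minutes, all at ambient temperature.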
L3MBTL1 inh: inhibitors of human L3MBTL1; Q9Y468; AlphaScreen L3MBTL1–H3K9me1 peptide binding; Potency, µM (top dose mostly 57.1 µM), for the others: top-dose activity, negative = inhibition, most hits filed as inhibitors; hit rate 0.66% among 230,000; AID 485360; note: potency is the fitted concentration of half-maximal effect; % is set by controls: 0 for no effect and ±100 for the full control effect; nearly all actives have a fitted effect of over 60% in size
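First, the protein-peptide complex forms for 30 min at room temperature (L3MBTL1 50 nM, biotinylated H3K9me1 peptide 75 nM). Next, compounds are pin-transferred and incubated 30 min. Finally, AlphaScreen beads are added and read after 30 min.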
Eya2 phos inh: inhibitors of human Eya2 phosphatase activity; O00167; recombinant Eya2, OMFP fluorescence dephosphorylation (OMFP is methylfluorescein phosphate); Potency, µM (top dose mostly 76.9 µM), for the others: top-dose activity, negative = inhibition, usual class: inhibitors; hit rate 0.006% among 330,000; note: potency is the fitted concentration of half-maximal effect; % is set by controls: 0 for no effect and ±100 for the full control effect
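Eya2 (0.2 uM) preincubated 10 min at ambient with compound, then OMFP substrate added at 50 uM; 10 min reaction in 50 mM HEPES pH 7.5, 50 mM NaCl, 5 uM MgCl2, 0.05% BSA, 1 mM DTT. Fluorescence read at Ex 485/Em 525 nm.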
Six1-Eya2 inh: inhibitors of human Six1/Eya2 interaction. AID 651725. activity change, % (test concentration not listed). hit rate 0.56% among 360,000. Q15475+O00167. AlphaScreen GST-Six1/His-Eya2 binding, biochemical; stronger effect = lower value; in the data active = activity change below about -65%; inconclusive = mostly about -30% to -63%; note: % is set by controls: 0 for no effect and ±100 for the full control effect
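AlphaScreen luminescence read after one hour at 37 °C in darkness. Pin-transferred compounds met GST-Six1 and His-Eya2 protein (5X stock 250 nM/500 nM) plus glutathione donor and Ni-chelate acceptor beads (5X, 50 ug/mL).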
Starred values were filed as active, the others as inactive; u = inconclusive; x = no result given; [ ] = remark or other dose. Unless noted, calls come from the whole dose curve; as a rule, active = well fitted curve in the direction sought with a large enough effect; inconclusive = small, poorly fitted or top-dose-only effect, or another doubt; inactive = no such curve, though single readings can be large; an effect the other way counts as inactive or inconclusive.

SMILES | CtBP-E1A inh | MBNL1-CUG inh | CBFb-RUNX1 inh | L3MBTL1 inh | Eya2 phos inh | Six1-Eya2 inh
COc1cccc(Nc2nc(-c3sc(N)nc3C)cs2)c1 | -72* | 14% | -25% | -9% | -27% | u
O=C(Nc1ncccc1O)c1ccc2c(c1)OCCO2 | 0 | x | x | -21% | -20% | -6
O=c1c2ccccc2nc2n1CCCCC2 | 11 | -2% | -2% | -1% | 14% | 11
O=C(N/N=C/c1cc(Br)ccc1O)C(c1ccncc1)N1CCOCC1 (stereo not drawn) | 14 | 28% | -2% | u | 8% | -89*
CCc1ccccc1CC1CN(Cc2ccccc2)Cc2ccccc2N1c1ccc(OC)cc1 (stereo not drawn) | -12 | x | x | x | x | -9
COc1ccccc1/C=c1\sc2nc(-c3ccccc3OC)nn2c1=O | -5 | 4% | -1% | -5% | 6% | 1
Cc1cccc(C)c1NC(=O)CN(C)C(=O)c1cccc(-n2cccc2)c1 | 10 | x | x | 28µM* | 3% | -15
COc1cc(NC(=O)c2sc(C)nc2C)c(OC)cc1NC(=O)c1ccccc1 | x | -1% | x | x | u | -25
Cc1ccc2nc(SCC(=O)NCc3ccc(F)cc3)nc(=O)n2c1 | 13 | x | x | -1% | 7% | 5
Cc1nc(NC2CCCCC2)c2nc(-c3ccccc3)n(CCN3CCCC3)c2n1 | x | x | 1% | x | x | x
O=C1[C@H]2[C@H]3[C@H](O)[C@H](O)C/C(=N/OCc4ccccc4)[C@@H]3CC[C@@H]2C(=O)N1C1CCCCC1 | x | x | 4%[13.1 µM] | x | x | x
O=C(O)C1Nc2c(C(=O)N3CCOCC3)cccc2C2C=CCC12 (stereo not drawn) | -29 | u | -18% | 3.5µM* | 13% | -74*
O=C(OCC#CCNc1nnc(-c2cccc3ccccc23)o1)c1cccs1 | x | x | x | 4% | -5% | x
C/C(=N/NC(=O)CNC(=O)c1ccccn1)c1ccccc1 | x | -4% | -5% | 6% | -1% | 5
CC[n+]1ccccc1/C=C/c1ccc(N(C)C)cc1 | -9 | u | -2% | x | -4% | 1
Oc1c(C(c2ccccc2Cl)N2CCCC2)ccc2cccnc12 (stereo not drawn) | x | 8% | u | -28% | 9% | u
O=c1cc(/N=C/c2coc3cc(Br)ccc3c2=O)[nH]c(=S)[nH]1 | -14 | x | -5% | 1% | -2% | -15
O=C1CCCC(O)=C1N=Nc1ccc(C(=O)O)cc1 | -3 | u | u | 3.2µM* | 3% | u
CN(C)c1ccc(C(c2ccc(N(C)C)cc2)C(O)c2ccccc2)cc1 (stereo not drawn) | -2 | x | x | x | x | -65*
CCN1/C(=C2\OC(=S)N(C)C2=O)C=Cc2ccccc21 | -16 | 9% | -12% | x | -4% | -7
O=C(Nc1ccccc1O)c1cc(S(=O)(=O)N2CCOCC2)c(Cl)cc1Cl | u | u | 6% | 0% | -11% | -21
NC(=S)NN=C1CSSC1 | -89* | x | x | x | x | -94*
O=C(/C=C1\NC2(CCCC2)Cc2ccccc21)C(=O)N/N=C/c1ccc(O)c(O)c1 | -14 | 146% | -2% | 14µM* | -13% | -21
CC1CC(C)CN(C(=O)c2ccc3c(c2NCCO)C(=O)c2ccccc2C3=O)C1 (stereo not drawn) | u | u | u | x | -22% | -70*
COc1c(O)cccc1/C=N/NC(=O)Cn1ccnc1C | x | 15% | -23% | u | 4% | -93*
CN1CCC(=O)N(CCOc2ccccc2)CC1 | -86* | 4% | x | -2% | 12% | -83*
